Source: PubChem BioAssay (several laboratories)
Compounds with a hit are over-represented: about 1.6% of the library has one in this group of screens.
STAT3 blocker: reduces IL-6 driven STAT3 reporter signal. inhibition, % at 5.5 µM. actives 0.89% (n = 190,000). U3A cells, IL-6 STAT3-luciferase reporter, luminescence; host cell line lacks STAT1. AID 862;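 active means inhibition above the mean inhibition across all screened compounds plus 3 SD, cut at about 44% in these data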;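 further: 0% = DMSO only wells and 100% = 100 µM nifuroxazide control wells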
STAT1 inh: reduces IFN-gamma driven STAT1 reporter signal; NIH 3T3 STAT1-luciferase reporter, luminescence; inhibition, % at 5.5 µM; actives 0.35% (n = 200,000); AID 920;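 active means inhibition above a set limit, the mean inhibition across all tested compounds plus 3 SD, cut at about 34% in these data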;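 further: 0% = IFN-gamma with DMSO and 100% = IFN-gamma with 300 µM nifuroxazide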
Platelet DG rel: platelet dense granule release activity. human platelet-rich plasma, SFLLRN dense granule ATP release, luminescence. actives 0.22% (n = 300,000). AID 1663. inhibition, %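 (compounds screened at 7.5 µM in platelet-rich plasma)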;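 active means mean replicate score, as percent of positive control, at or above 50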
PPC-1+TRAIL kill: kills PPC-1 cancer cells in the presence of TRAIL | PPC-1 cells + TRAIL, ATPLite viability luminescence | cell killing (% activity), % at 4 µM or 5 µM | actives 0.41% (n = 220,000) | AID 1443;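 active means cell killing above 50% in the first pass at 4 µM, then a duplicate retest at 5 µM averaging 50% or more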;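 further: plate controls were cells with TRAIL plus DMSO for no effect and medium-only wells lacking cells for full effect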
TRAIL sens C8: sensitizes caspase-8 expressing cells to TRAIL; AID 624354; NB7+C8 cells + TRAIL, ATPlite viability luminescence; inhibition (viability loss, TRAIL sensitization), % at 10 µM; actives 1% (n = 360,000);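 active means compounds causing at least 50% loss of cell viability in the single-dose screen, relative to plate controls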
* = called active by the depositor; x = no result given.

SMILES	STAT3 blocker	STAT1 inh	Platelet DG rel	PPC-1+TRAIL kill	TRAIL sens C8
COc1ccc2[nH]c3c(N4CC(C)OC(C)C4)ncnc3c2c1 (centres undefined)	5	16	1	6	x
COc1cccc(S(=O)(=O)N(C)C[C@@H]2OCc3cn(nn3)CCCC(=O)N([C@@H](C)CO)C[C@H]2C)c1	x	x	x	x	-1
COc1ccc(C(C(=O)NC2CCCCC2)N(C(=O)CCl)c2ccc(OC)cc2)cc1 (centres undefined)	5	9	7	35	96*
Cc1cccc(S(=O)(=O)NC(=O)C2(C)CCN2C(=O)Cc2ccc(C(C)(C)C)cc2)c1 (centres undefined)	x	x	x	x	14
CCCC[n+]1c2ccccc2cc2ccccc21	x	x	-8	x	13
Cc1cccc(S(=O)(=O)NC(=O)C2(C)CCN2C(=O)CCC2CCCC2)c1 (centres undefined)	x	x	x	x	-17
COc1ccc2[nH]c3c(=O)n4c(nc3c2c1)SCC4	24	7	-2	9	-3
CC1CCN(S(=O)(=O)c2cc(C(=O)N3CCN(c4ccccc4)CC3)ccc2Br)CC1	x	x	x	x	5
O=C(N/N=C/c1ccc(Cl)cc1)c1n[nH]c2c1CCCC2	x	x	-1	4	32
CCCN(CC(=O)Nc1ccccc1C)C(=O)COc1c(C)cccc1C	x	x	x	x	6
CCc1ccc(-c2cc3c(=O)n(CC(=O)NCCCN4CCN(C)CC4)ncn3n2)cc1	x	x	-4	x	59*
COc1cnc(-c2cccc(C(F)(F)F)c2)c(NC(=O)c2cc3ccccc3s2)n1	x	x	x	x	9
CCCCC(=O)Nc1cc2nn(-c3ccc(OC)cc3)nc2cc1C	4	-12	5	14	-21
CC(C)(C)S(=O)(=O)N1C[C@@H]2C(=CC[C@H]3C(=O)N(c4ccccc4)C(=O)[C@@H]23)[C@@H]1CCO	x	x	x	x	-9
CC(C)C[C@H]1CNC(=S)N1C[C@H]1CCCN1C[C@H](Cc1ccccc1)N1C[C@H](Cc2ccc(O)cc2)N(CC2CCCCC2)C1=S	x	x	x	x	68*
Cc1cccc(OCC(=O)O/N=C(\N)c2ccccn2)c1	4	-30	6	8	1
Cc1nc(-c2ccc(C(=O)Nc3cccc(F)c3)cc2)cs1	x	x	-2	x	77*
CC(C)(C)C(=O)Nc1ccc(C(=O)COC(=O)C2=COCCO2)cc1	x	x	x	x	-18
COc1cccc2cc(-c3ccccc3)c(=O)oc12	23	-48	8	25	29
COc1ccc(-c2nc(-c3ccc(NC(=O)c4ccncc4)cc3)no2)cc1OC	36	16	-1	7	66*
Cc1coc2c1C(=O)C(=O)c1c-2ccc2c(C)cccc12	x	x	3	28	54*
CC(=O)Nc1ccc2nc(-c3ccccc3)cn2c1	10	-58	1	47	54*
Cn1c(=S)[nH]c2sc3c(c2c1=O)CCC(C(C)(C)C)C3 (centres undefined)	x	x	0	x	53*
C#CCOCCOCCOCCNc1nc(N2CCN(C(=O)CCCCCCCCCCNC(=O)[C@H](CCCCN)n3cc(C[C@@H](C)CC)nn3)CC2)nc(N2CCN(C(=O)CCCCCCCCCCNC(=O)[C@H](CCCCN)n3cc(C[C@@H](C)CC)nn3)CC2)n1	x	x	3	x	95*
O=C(Nc1ccc(S(=O)(=O)N2CCOCC2)cc1)c1ccc(S(=O)(=O)N2CCOCC2)cc1	x	x	4	x	1
SMILES	STAT3 blocker	STAT1 inh	Platelet DG rel	PPC-1+TRAIL kill	TRAIL sens C8
CCOc1cccc(C(=O)Nc2nc(-c3ccc(S(=O)(=O)N4CCOCC4)cc3)cs2)c1	34	35*	1	29	29
CCN1C(=O)[C@H]2[C@@H](c3ccc(C)cc3)N[C@]3(CCCN(Cc4ccc(Cl)cc4)C3=O)[C@H]2C1=O	x	x	x	x	8
COc1ccc(NC(=O)Nc2nc3ccccc3s2)cc1	x	x	-1	-8	9
COC(=O)c1c(NC(=O)C2CC(=O)NN2Cc2ccccc2)sc(C)c1C (centres undefined)	4	0	60*	1	8
CC(=O)Nc1ccc(/C=N/Nc2nc3ccccc3[nH]2)cc1	-8	-16	9	12	75*
COc1cccc(NC(=O)c2oc3ccccc3c2NC(=O)c2ccc3c(c2)OCO3)c1	9	-6	17	32	31
O=C(O)c1ncc(-c2ccccc2)cn1	8	-1	13	0	-2
COc1ccc(C(=O)Nc2cccc(-c3ccc(N4CCOCC4)nn3)c2)cc1OC	x	x	31	x	64*
Cc1cc(C)cc(N(C(=O)CNC(=O)c2cccs2)C(C(=O)NC2CCCC2)c2cccnc2)c1 (centres undefined)	12	36*	7	-4	-16
Cc1ccc2[nH]c(=O)c3cc(C(=O)N(C)c4ccc(C)c(C)c4)sc3c2c1	x	x	74*	-6	31
c1ccc(CSc2ccc(-c3ccco3)nn2)cc1	19	-50	4	26	59*
Cc1ccc2nc(-c3ccc(NC(=O)CCN4C(=O)c5ccccc5C4=O)cc3)sc2c1	31	-66	-44	32	83*
COCCN(C(=O)COC(=O)c1c(NC(C)=O)sc(C)c1C)c1c(N)n(Cc2ccccc2)c(=O)[nH]c1=O	x	x	x	x	51*
COc1cc2sc3ccc(C#CC4(O)CCCCC4)cc3c(=O)c2cc1OC	x	x	56*	x	75*
